Sampled rows, rich in hits. Any-hit rate of the full collection: about 2.5%.
PHOSPHO1 inh = PHOSPHO1 (human) inhibition | Q8TCT1 | recombinant PHOSPHO1, absorbance phosphatase assay | inhibition, % at 13.3 µM | actives 1.1% (n = 290,000) | AID 1565; in the data active = inhibition above about 60%
SUMO HTRF inh = SUMOylation inhibition; P63279; HTRF SUMOylation assay, SAE1/SAE2 + UBC9, in vitro; inhibition, % at 35 µM; actives 0.36% (n = 290,000); AID 2006; in the data active = inhibition above about 50%, passing the limit was not always enough
Target sequence (P63279 whole entry, looked up): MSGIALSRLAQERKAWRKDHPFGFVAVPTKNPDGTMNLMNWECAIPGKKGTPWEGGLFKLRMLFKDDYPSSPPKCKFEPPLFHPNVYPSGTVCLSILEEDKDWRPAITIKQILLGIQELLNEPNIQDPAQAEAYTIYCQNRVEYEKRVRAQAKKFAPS
HDAC3 inh = blocks human histone deacetylase 3 | recombinant HDAC3, fluorogenic peptide/trypsin coupled, fluorescence | actives 0.15% (n = 320,000) | O15379 | inhibition, % at 8.3 µM; in the data active = inhibition above about 26%, passing the limit was not always enough
Target sequence (O15379 whole entry, looked up): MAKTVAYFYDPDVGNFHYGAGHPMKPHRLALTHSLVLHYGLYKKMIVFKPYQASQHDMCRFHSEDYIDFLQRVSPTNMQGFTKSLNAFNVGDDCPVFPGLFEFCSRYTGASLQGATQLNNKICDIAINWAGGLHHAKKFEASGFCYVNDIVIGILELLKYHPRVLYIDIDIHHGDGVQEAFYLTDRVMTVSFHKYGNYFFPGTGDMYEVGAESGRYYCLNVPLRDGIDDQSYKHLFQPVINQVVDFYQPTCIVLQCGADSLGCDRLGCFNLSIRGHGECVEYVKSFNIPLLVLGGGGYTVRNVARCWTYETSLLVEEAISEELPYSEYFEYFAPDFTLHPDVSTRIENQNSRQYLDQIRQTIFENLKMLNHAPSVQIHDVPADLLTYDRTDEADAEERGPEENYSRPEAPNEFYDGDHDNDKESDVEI
PfM18AAP inh = blocks P. falciparum M18 aspartyl aminopeptidase; inhibition, % at 7.35 µM; actives 1.2% (n = 290,000); recombinant PfM18AAP, H-Glu-NHMec fluorogenic cleavage; AID 1822;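 active = inhibition above the campaign mean inhibition over all tested compounds plus 3 SD, cut at about 28% in these data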
G6PDH CS = inhibits Leuconostoc G6PDH, flagging false hits in G6PDH-based assays. Purified L. mesenteroides G6PDH, diaphorase/resazurin coupled fluorescence, 45 min. inhibition, % at 5 µM. actives 0.12% (n = 200,000). AID 1020; in the data active = inhibition above about 50%
p97 ATPase inh = blocks human p97 ATPase activity; P55072; recombinant p97 ATPase, Kinase-Glo ATP luminescence, 3 h; inhibition, % at 8 µM; actives 0.42% (n = 220,000); AID 1481; in the data active = inhibition above about 15%
Numbers stand for hits; 0 = inactive; ? = inconclusive; - = no result given.

SMILES	PHOSPHO1 inh	SUMO HTRF inh	HDAC3 inh	PfM18AAP inh	G6PDH CS	p97 ATPase inh
Cc1cc(C)c(OCC(O)CN2CCN(C(=O)c3ccccc3)CC2)c(C)c1 (configuration not stated)	-	0	0	0	-	-
COc1cc(/C=C2\SC(N)=NC2=O)ccc1O	0	0	0	0	-	-
Cc1ccc(N2C(=S)N=C(Nc3ccccc3C)C23CCOC(C)(C)C3)cc1 (configuration not stated)	70.5	0	0	0	0	0
CCN(CC)CCNC(=O)CCn1c(=S)[nH]c2cc3c(cc2c1=O)OCO3	0	0	0	0	0	0
O=C(CSc1nc(-c2ccc(F)cc2)cs1)NC(=O)NCc1ccco1	79	0	0	0	0	0
CCC(C)(C)n1nnnc1C(c1cc2cc(C)ccc2[nH]c1=O)N1CCCc2ccccc21 (configuration not stated)	75	0	0	0	0	0
Cc1ccc2[nH]c(=O)c(C(c3nnnn3CC3CCCO3)N3CCCc4ccccc43)cc2c1 (configuration not stated)	86	0	0	0	0	0
CNC(=S)/N=C(\Nc1ccc(C)cc1)c1ccccc1	0	0	0	30	-	0
COc1ccc(/C=C2\N=C3CCCCCN3C2=O)cc1OC	0	0	0	0	0	0
CCc1ccc([C@@H]2CC=C(C(=O)O)[C@H](c3ccccc3F)N2S(=O)(=O)c2ccc(C)cc2)cc1	-	-	0	-	-	-
Cc1ccccc1NS(=O)(=O)c1cccc2nsnc12	-	0	0	0	-	-
COC(=O)c1ccccc1NC(=O)CSc1n[nH]c(C)n1	0	0	0	30	0	0
O=C(NN=C1CCCC1)c1cc(Br)ccc1O	0	0	0	0	-	-
Cc1ccc(NC(=O)CSC2=C(C#N)C(c3ccc4c(c3)OCO4)C3=C(CCCC3=O)N2)c(C)c1 (configuration not stated)	72	0	0	0	0	0
Cc1nnc(N2CCOCC2)c2nn(-c3ccccc3)c(C)c12	0	0	0	0	0	0
CCOC(=O)N1CCN(c2nc3ccccc3nc2C(C#N)S(=O)(=O)c2ccc(C)cc2)CC1 (configuration not stated)	0	0	0	0	0	0
Cc1ccc(C(=O)Oc2cc(N)n(S(=O)(=O)c3ccc(C)cc3)n2)cc1	0	0	0	0	0	0
Cc1ccc(C)c(S(=O)(=O)/N=C2\C=C(NS(=O)(=O)c3ccccc3)C(=O)c3ccccc32)c1	0	0	0	0	-	-
COC(=O)CCC(=O)N1CCC(CCC(=O)NCc2ccc(F)cc2)CC1	-	0	0	0	-	-
COc1ccc(-n2c(-c3ccc(Br)cc3)c[n+]3c2CCCCC3)cc1	68	0	?	0	0	0
Cc1ccc(NC(=O)/C=C/C(=O)O)c(NC(=O)c2ccccc2)c1	0	0	0	0	-	-
O=C(c1csc2c1CCCC2)n1cccn1	-	-	79	-	-	-
CCCN1CCN(S(=O)(=O)c2ccc(-c3cc(C)no3)s2)CC1	0	0	0	0	-	-
Nn1c(SCC(=O)NCCN2C(=O)CSC2=O)nnc1-c1ccc(OC(F)F)cc1	-	-	0	-	-	-
CCN1/C(=C2\C(=O)N(C)C(=S)N2C)C=Cc2ccccc21	0	0	0	0	0	0
SMILES	PHOSPHO1 inh	SUMO HTRF inh	HDAC3 inh	PfM18AAP inh	G6PDH CS	p97 ATPase inh
Cc1ccc2nc(SCC(=O)Nc3ccc(F)cc3F)nc(=O)n2c1	-	-	0	-	-	-
Cc1sc(NC(=O)CCCC(=O)O)c(C#N)c1C	0	0	0	29.9	0	0
CCOC(=O)c1c(C)[nH]c(C)c1S(=O)(=O)NCCc1ccco1	0	0	0	0	-	-
NS(=O)(=O)c1ccc(NC(=S)N2CCN(c3cccc(Cl)c3)CC2)cc1	0	0	0	29	0	0
CCOC(=O)c1c(C)[nH]c(/C(C)=N/O)c1C	0	0	0	0	0	0
CC1CCCN(c2nc3ccccc3nc2C(C#N)S(=O)(=O)c2ccccc2)C1 (configuration not stated)	0	50	0	0	0	0
CCn1nc([N+](=O)[O-])c2c(-c3nc4ccccc4o3)c(N)n(CCCOC)c2c1=O	96	0	0	0	0	0
Cc1cc(Cl)cc(C)c1OCCOCCNCc1ccccc1	0	0	0	0	-	-
Cc1ccc(NC(=O)CCCCCN2C(=O)[C@@H]3Cc4ccccc4CN3C2=O)c(C)c1	0	0	0	0	-	-
CC(=O)Nc1cccc(NC(=O)CS(=O)(=O)c2cn(CC(=O)N(C(C)C)C(C)C)c3ccccc23)c1	0	0	0	0	-	-
CCOC(=O)c1ccccc1NC(=O)CSc1nc2[nH]ncc2c(=O)[nH]1	-	-	0	-	-	-
COC(=O)c1cc(OC)nc2ccc(Br)cc12	0	0	0	0	-	0
O=C(CC1OC(=O)c2ccccc21)Nc1cccc(S(=O)(=O)N2CCCCCC2)c1 (configuration not stated)	0	0	0	0	-	-
O=C(O)c1cc(Cl)c(Cl)cc1C(=O)Nc1cccc2cccnc12	0	76	0	0	0	0
CCOC(=O)c1ccc(N2CCOCC2)c(NS(=O)(=O)c2ccc(F)cc2)c1	0	0	0	0	-	-
Cn1cnc([N+](=O)[O-])c1Sc1ncccc1N	102	0	?	0	0	0
CCOC(=O)C1(Cc2cccc(F)c2)CCN(C(=O)c2ccoc2C)CC1	63	0	0	0	0	0
CCOc1ccc(NS(=O)(=O)c2ccc(-c3ccc(=O)[nH]n3)o2)cc1	0	0	0	0	-	-
COc1ccc(OC)c(/C=N/NC(=O)CCc2ccc(O)c(O)c2)c1	0	0	0	31.3	0	0
Cc1ccc(NC(=S)NNC(=O)c2c([N+](=O)[O-])c(C)nn2C)cc1	76	0	0	0	0	0
CC1CCc2cc(F)ccc2N1C(=O)CCl (configuration not stated)	0	0	-	0	0	0
CC1CCN(c2cc(N3CCOCC3)c([N+](=O)[O-])cc2F)CC1	0	0	0	0	0	0
Cc1cccn2cc(-c3ccc(S(=O)(=O)N4CCOCC4)cc3)nc12	0	56	0	0	0	0
COCCn1c(C)cc(C(=O)CSc2nc3ccccc3o2)c1C	97.8	0	0	0	0	0
O=C1CSC(=S)N1N1C(=O)c2cccc([N+](=O)[O-])c2C1=O	0	0	0	43.3	0	0
SMILES	PHOSPHO1 inh	SUMO HTRF inh	HDAC3 inh	PfM18AAP inh	G6PDH CS	p97 ATPase inh
Cc1cc(Cl)ccc1OCC(=O)Nc1cccc(S(=O)(=O)NC2=NCCCCC2)c1	-	-	0	-	-	-
CCc1cccc(CC)c1NC(=O)CSc1nnc(C2CC2)n1C	0	0	0	0	-	-
COc1ccc(OCc2nnc(SCC(=O)NC3CC3)n2C)cc1	63	0	0	0	-	-
N#C/C(=C\c1ccc(OCc2ccc(C(=O)O)cc2)cc1)C(=O)NCc1ccccc1	0	0	0	0	-	-
COc1ccc(Cl)cc1N(CC(=O)Nc1ccc2c(c1)OCO2)S(C)(=O)=O	69	0	0	0	0	0
COc1ccc(N2C(=O)CC(N(CCc3ccccc3)C(=O)/C=C/C(=O)O)C2=O)cc1 (configuration not stated)	64.2	0	0	0	0	0
CCc1nn(C)c(-c2n[nH]c(=S)n2N)c1Cl	62	0	0	0	0	0

Compound activity deposited in PubChem BioAssay by several laboratories.
